Source: PubChem BioAssay (several laboratories)
Shown are actives, neighbours in structure and some others; about 3.3% of the full set was active somewhere.
HNF4A DNA FP: change in binding of human HNF4 alpha to DNA. HNF4a-FITC DNA binding, fluorescence polarization, 1 h. AID 1224865. P41235. actives 0.3% (n = 360,000). activity change, % at 10 µM; in the data active = activity change above about 30%, passing the limit was not always enough
Rpn11 block: blocks the human proteasome subunit Rpn11. actives 0.59% (n = 360,000). O00487. human 26S proteasome, Ub4-pepOG fluorescence polarization; 20S core pre-blocked with epoxomicin. inhibition, % at 20 µM. AID 588493;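 active = inhibition at 20 µM, scaled to each plate's controls, above about 33%, limit read from the data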
TPT1 inh: inhibitors of Candida albicans tRNA 2'-phosphotransferase TPT1; actives 0.81% (n = 300,000); inhibition, % at 5 µM; recombinant caTPT1, FP RNA substrate dephosphorylation;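 active = inhibition above the mean of all tested compounds plus 3 SD, set per screening campaign, cut at about 24% in these data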
Fh CTSL1 inh: counter-screen for PFM18AAP inhibitors: inhibitors of F. hepatica cathepsin L1; recombinant F. hepatica cathepsin L1, Z-Leu-Arg-MCA fluorescence; inhibition, % at 5.96 µM; actives 0.49% (n = 300,000);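 active = inhibition above the mean of all tested compounds plus 3 SD, set per screening campaign, cut at about 17% in these data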
CendR NRP1 mod: NRP-1/CendR interaction modulation; O14786; FAM-RPARPAR peptide binding to NRP-1, fluorescence polarization; inhibition, % at 25 µM; actives 0.85% (n = 360,000);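 active = inhibition or corrected inhibition above about 18%, plus a signal ratio from 0.5 to 1.5, limit read from the data, passing the limit was not always enough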
PHOSPHO1 inh: inhibitors of human PHOSPHO1 phosphatase; AID 1565; actives 1.1% (n = 290,000); Q8TCT1; inhibition, % at 13.3 µM; recombinant PHOSPHO1, absorbance phosphatase assay; in the data active = inhibition above about 60%
Numbers stand for hits; n = inactive; x = no result given.

SMILES	HNF4A DNA FP	Rpn11 block	TPT1 inh	Fh CTSL1 inh	CendR NRP1 mod	PHOSPHO1 inh
COc1ccc(/C=N/NC(=O)C(=O)N2CCN(c3ccccc3OC)CC2)cc1	n	n	n	n	n	n
CC(C)C(NC(=O)c1ccco1)C(=O)NCC(c1ccco1)N(C)C (centres undefined)	n	n	n	63.1	n	n
O=C(N/N=C/c1ccccc1)c1ccco1	n	n	n	n	n	n
S=C(c1ccccc1)N1CCN(c2ccccc2)CC1	n	n	x	x	n	x
CCOC(=O)c1cn2nc(Oc3cccc(C(F)(F)F)c3)ccc2n1	n	n	n	n	n	n
CC(C)n1c(NCc2ccc(N(C)C)cc2)nc2ccccc21	n	n	n	n	29	n
C=CCn1c(CSc2nnc(-c3ccccc3)n2C)n[nH]c1=S	n	n	n	28	n	n
O=C(CSc1nc2ccccc2n1CC(=O)NCc1ccccc1)NCc1ccco1	n	n	n	n	n	69.2
CN1CCN(NC(=O)c2cn(-c3ccccc3)nc2-c2cccs2)CC1	n	n	n	n	n	n
CSc1ncccc1C(=O)OCC(=O)Nc1ccc(C)c(S(=O)(=O)N2CCOCC2)c1	n	n	x	x	20	x
COc1ccc(S(=O)(=O)N(C)Cc2ccc3c(c2)OCCO3)cc1	n	n	x	x	n	x
O=C(Nc1ccc(F)cc1F)c1ccccc1-c1ccccc1	n	n	n	n	30.8	n
c1ccc(NC2=Nc3cccc4cccc2c34)cc1	n	n	n	n	n	n
CS(=O)(=O)c1ccc(Cl)c(NC(=O)COC(=O)c2ccc(S(=O)(=O)N3CCCC3)cc2)c1	n	n	x	x	22	x
O=C(CC(c1ccccc1)c1ccco1)N1CCCCC1 (centres undefined)	n	n	n	n	n	60
COc1ccc(/C=C/C(=O)Nc2ccccc2F)cc1S(=O)(=O)N1CCOCC1	n	n	x	x	n	x
O=C(NCCOc1ccccc1)c1cc(S(=O)(=O)N2CCOCC2)ccc1F	n	n	n	n	n	n
CC(NC(=O)CSc1nc2c(c(C(F)(F)F)n1)CCc1ccccc1-2)c1ccccc1 (centres undefined)	n	n	n	n	28.4	n
CC(C)(C)OC1NS(=O)(=O)OCC1NCOC(Cl)(Cl)Cl (centres undefined)	n	n	n	17	26	n
O=C(N/N=C/c1ccncc1)c1ccc(NS(=O)(=O)c2cccs2)cc1	n	n	n	n	n	n
CC1C/C(=N\NC(=S)NCc2ccccc2)CC(C)(C)C1 (centres undefined)	n	n	n	n	n	76
COCCNC(=O)CSc1nc2cc(OC)c(OC)cc2c(=O)n1CCc1ccc(S(N)(=O)=O)cc1	n	n	n	n	n	n
Cc1ccc(C2=NN(S(=O)(=O)c3ccccc3)C(c3ccccc3O)C2)cc1 (centres undefined)	80	x	x	x	n	n
CN(NC(=O)Nc1ccc(Cl)cc1)c1c(Cl)c(Cl)nn1C	n	n	n	n	19.8	n
CCN1/C(=C2/OC(=S)N(C)C2=O)Sc2ccccc21	n	n	x	x	n	n
SMILES	HNF4A DNA FP	Rpn11 block	TPT1 inh	Fh CTSL1 inh	CendR NRP1 mod	PHOSPHO1 inh
c1ccc(Cc2nn3c(COc4ccccc4)nnc3s2)cc1	n	n	n	n	n	66
COc1ccc(OCc2n[nH]c(=S)n2-c2ccc(C)cc2)cc1	n	n	n	n	n	91.9
CS(=O)(=O)N1N=C(c2cccs2)CC1c1ccccc1O (centres undefined)	n	n	n	n	n	60
CC(C)C[C@@H](CSc1ccc(Br)cc1)N1CCN(C)CCC1=O	n	n	n	n	n	n
CCCCCn1nc(C)c2c(C)cc(=O)[nH]c21	n	n	n	n	n	n
CCc1cc(-c2n[nH]c(=S)n2Cc2ccccc2)cs1	n	n	n	n	n	92.4
COC(=O)c1ccc(N2C(c3cccc(OC)c3)=Cc3ccc(F)cc3C2c2c(C)[nH]c3ccccc23)cc1 (centres undefined)	n	x	x	x	n	x
CCOC(=O)/C=C/c1ccc2c(c1)S(=O)(=O)N(c1cccc(OC)c1)[C@H]2CC(=O)OCC	n	n	n	n	28	x
NC(=O)CSC1=N/C(=C\c2ccco2)C(=O)N1c1ccc(OC(F)F)cc1	n	n	n	n	n	n
